The results in this text go back to PubChem BioAssay (NCATS).

Experiment [1] addresses Cytochrome P450 2C9 (Homo sapiens) (UniProt P11712). Put plainly: Cytochrome P450 family 2 subfamily C member 9 (CYP2C9) small molecule antagonists: luciferase biochemical (cell-free) qHTS assay (AID 1645842; active = well fitted curve in the direction sought with a large enough effect in the repeat runs; an effect the other way counts as inactive or inconclusive; note: nearly all actives have a fitted effect of over 55% in size; note: potency is the fitted concentration of half-maximal effect; for activity change, negative = inhibition: % is set by controls: 0 for no effect and ±100 for the full control effect). The gist of the method:
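Luminescence, after 20 min with luciferin detection reagent, reflected CYP2C9 turnover during a 1 h NADPH-driven reaction at 37C. Enzyme-substrate mix contained 0.4% bovine serum albumin and was preincubated with compound 10 min at room temperature.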

The target in experiment [2] is Cytochrome P450 2D6 (Homo sapiens) (UniProt P10635). Briefly: Cytochrome P450 family 2 subfamily D member 6 (CYP2D6) small molecule antagonists: luciferase biochemical (cell-free) qHTS assay (AID 1645840; active = well fitted curve in the direction sought with a large enough effect in the repeat runs; an effect the other way counts as inactive or inconclusive; note: nearly all actives have a fitted effect of over 55% in size; note: potency is the fitted concentration of half-maximal effect; for activity change, negative = inhibition: % is set by controls: 0 for no effect and ±100 for the full control effect). The method in brief:
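P450-Glo luminescent screen: recombinant CYP2D6 enzyme–proluciferin substrate mix preincubated with compound 10 min at room temperature, then NADPH regeneration added for 1 h at room temperature. Detection reagent added for 20 min; luciferin light read as relative luminescence units.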
(qHTS replaces the single test concentration by a dilution series.)

Experiment [3] deals with Rap guanine nucleotide exchange factor 3 (Homo sapiens) (UniProt O95398). Briefly: Confirmatory qHTS for antagonist of cAMP-regulated guanine nucleotide exchange factor 3 (EPAC1) (AID 1645880).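 Note: plate controls were DMSO only for no effect and full effect of the ATA control for full effect; nearly all actives have a fitted effect of over 55% in size.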 The gist of the method: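 Nucleotide exchange uses 100 nM EPAC1, 250 nM RAP1B-BODIPY-GDP and 50 uM GDP, with compounds in a concentration-titration series. After 5 min at room temperature, fluorescence (480 nm ex/540 nm em) is read every 5 min for 30 min. Data are normalized to control ATA and DMSO.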

Experiment [4] has the same target. Briefly: Confirmatory qHTS for agonist of cAMP-regulated guanine nucleotide exchange factor 3 (EPAC1) (AID 1645881).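 Note: EPAC1 catalysed release of BODIPY-GDP from Rap1B seen as fluorescence loss; 100% = effect of cAMP agonist control; nearly all actives have a fitted effect of over 75% in size.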
Experiment [5] addresses Rap guanine nucleotide exchange factor 4 (Homo sapiens) (UniProt Q8WZA2). Briefly: Confirmatory qHTS for antagonist of cAMP-regulated guanine nucleotide exchange factor 4 (EPAC2) (AID 1645885). For activity change, negative = inhibition: % is set by controls: 0 for no effect and ±100 for the full control effect. Note: nearly all actives have a fitted effect of over 25% in size. Note: potency is the fitted concentration of half-maximal effect.
The target of experiment [6] is Rap guanine nucleotide exchange factor 3 (Homo sapiens) (UniProt O95398). Briefly: Counterscreen qHTS for antagonist of cAMP-regulated guanine nucleotide exchange factor 3 (EPAC1) (AID 1645888).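 Note: fluorescence loss as bound BODIPY-GDP is released from Rap1B; % of control where 0% means no effect.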 The method in brief: (§1)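 Rap1B–BODIPY-GDP (250 nM) with 50 uM GDP; compounds pin-transferred to 9.74 nM–152 uM final (activator) or from 7.32 nM upwards (inhibitor). Fluorescence Ex/Em 480/540 nm read at 5 and 30 min, then after adding cAMP or buffer, at room temperature.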
For orientation: The purpose of a counterscreen is to sort out artefacts and off-target activity.

The target is the same in experiment [7]. Put plainly: Counterscreen qHTS for agonist of cAMP-regulated guanine nucleotide exchange factor 3 (EPAC1) (AID 1645889). Note: % of control where 0% means no effect; nearly all actives have a fitted effect of over 40% in size. The method in brief: as §1
For experiment [8], the target named is Phosphoglycerate kinase, glycosomal (Trypanosoma brucei brucei) (UniProt P07378). Put plainly: qHTS for inhibitors of Phosphogylcerate Kinase: Hit Validation Screen (AID 686980). Note: potency is the fitted concentration of half-maximal effect; nearly all actives have a fitted effect of over 65% in size. The note with it: TbPGK coupled GAPDH assay, Kinase-Glo luminescence. The gist of the method: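 Luminescent ATP detection (Kinase-Glo Plus) follows a 60-minute room-temperature incubation, with wells lacking PGK as controls. Buffer: 100 mM TEA (pH 7.6), 5 mM MgCl2, 0.01% Tween-20. Coupling enzyme GAPDH (100 nM final) supplies unstable 1,3-BPG in-well.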

Experiment [9] deals with DNA polymerase iota (Homo sapiens) (UniProt Q9UNA4). Briefly: qHTS for Inhibitors of Polymerase Iota: Confirmatory Assay for Cherry-picked Compounds (AID 720496). Note: potency is the fitted concentration of half-maximal effect. The note with it: Pol iota primer extension, TAMRA/BHQ fluorescence. The method in brief: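 Human Pol iota (10 nM) was preincubated 15 min at room temperature with compound, then started with 50 nM TAMRA/BHQ-2 quenched primer-template substrate. Fluorescence (ex 525/em 598 nm) was read at 0 and 10 min.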

Experiment [10] addresses DNA polymerase kappa (Homo sapiens) (UniProt Q9UBT6). Briefly: qHTS for Inhibitors of Polymerase Kappa: Confirmatory Assay for Cherry-picked Compounds (AID 720501). Note: potency is the fitted concentration of half-maximal effect. The note with it: purified Pol-kappa, fluorescent strand-displacement substrate. The method in brief: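 10 nM human Pol-kappa was preincubated with compound 15 min at room temperature, then 50 nM (final) primer/template substrate with TAMRA-labeled reporter strand and BHQ-2-labeled template added. Fluorescence (Ex 525, Em 598 nm) read at 0 and 10 min.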

Experiment [11] addresses DNA polymerase eta (Homo sapiens) (UniProt Q9Y253). Put plainly: qHTS for Inhibitors of Polymerase Eta: Confirmatory Assay for Cherry-picked Compounds (AID 720502). Note: potency is the fitted concentration of half-maximal effect. The note with it: Pol eta primer extension, TAMRA/BHQ fluorescence, 10 min. The method in brief: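 10 nM Pol eta + cpd, 15 min RT; start w/ 50 nM final primer/TAMRA-reporter/BHQ-2-template substrate; kinetic read 0 and 10 min, ex 525/em 598 nm. Buffer-only wells = negative control.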

Experiment [12] addresses Glutathione peroxidase 1 (Homo sapiens) (UniProt P07203). Briefly: Primary qHTS Assay for Inhibitors of Recombinant Selenoprotein Glutathione Peroxidase 1 (GPX1) (AID 1845191). Note: nearly all actives have a fitted effect of over 65% in size. Note: potency is the fitted concentration of half-maximal effect. The method in brief: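 GR-coupled assay: compounds preincubated 30 min at room temperature with GPX1, then reaction started with CHP; final 10 nM GPX1, 1 mM GSH, 0.5 mM CHP, 0.5 mM NADPH, 100 nM GR, 0.01% BSA, pH 7.5 Tris buffer. NADPH fluorescence (340/450 nm) read at 0 and 15 min.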

Experiment [13] has as its target Phospholipid hydroperoxide glutathione peroxidase GPX4 (Homo sapiens) (UniProt P36969). Briefly: Primary qHTS Assay for Inhibitors of Recombinant Selenoprotein Glutathione Peroxidase 4 (GPX4) (AID 1845192). For activity change, negative = inhibition: % is set by controls: 0 for no effect and ±100 for the full control effect. Note: nearly all actives have a fitted effect of over 65% in size. The gist of the method:
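GR-coupled assay: recombinant GPX4 preincubated 30 min with compound at room temperature; final 200 nM GPX4, 1 mM GSH, 0.5 mM cumene hydroperoxide, 0.5 mM NADPH, 100 nM GR, 0.01% BSA, pH 7.5 Tris. NADPH fluorescence (340/450 nm) read at 0 and 15 min.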

In experiment [14] the target is Tumor susceptibility gene 101 protein (Homo sapiens) (UniProt Q99816). Put plainly: qHTS Assay for Iinhibitors of HIV-1 Budding by Blocking the Interaction of PTAP/TSG101: Hit Validation (AID 651600). Note: potency is the fitted concentration of half-maximal effect; nearly all actives have a fitted effect of over 70% in size. The gist of the method:
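Fluorescence polarization binding assay: Tsg101 binding domain (10 uM final) pre-dispensed with compounds, then FITC-labeled PTAP-motif peptide (50 nM final) added; 20 min at r.t. in HEPES pH 7.5 buffer with NaCl, Tween 20, EDTA, TCEP.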

For experiment [15], the target named is Rap guanine nucleotide exchange factor 4 (Homo sapiens) (UniProt Q8WZA2). Briefly: Confirmatory qHTS for agonist of cAMP-regulated guanine nucleotide exchange factor 4 (EPAC2) (AID 1645884).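 Note: nucleotide exchange releases bodipy-GDP from Rap1 and this lowers its fluorescence; % is set by controls: 0 for no effect and ±100 for the full control effect; nearly all actives have a fitted effect of over 65% in size.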
A short description of experiment [16]: qHTS Assay for Identifying Gametocytocidal Compounds (AID 743244).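 Note: % is set by controls: 0 for no effect and ±100 for the full control effect; actives lower the fluorescent signal which means gametocytes are killed.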 The note with it: P. falciparum 3D7 stage III-V gametocytes, alamarBlue, 72 h; max response: stronger effect = lower value. The gist of the method: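 3D7 gametocytes, stages III–V, 20,000/well; cpd 72 h, 37 °C/5% CO2; + alamarBlue 24 h; fluor. Ex 525/Em 598.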
A short description of experiment [17]: qHTS drug screen for cell cycle checkpoint inhibitors in PARPi-resistant BRCA-mutant ovarian cancer cell lines. (AID 1963452; calls by dose curve). The note with it: PEO1/OlaR viability, CellTiter-Glo luminescence, 96 h, stronger effect = lower value. The method in brief:
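PEO1, PEO4 and PEO1/OlaR ovarian cancer cells, 600 per well, exposed 96 h at 37C to a dilution series. Viability read by CellTiter-Glo luminescence, normalized to DMSO and empty wells; activity summarized as Z-AUC.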

Experiment [18] in a line: Primary qHTS for inhibitors of nuclear receptor binding SET domain protein 2 (NSD2) in an isogenic RCH-ACV NSD2 p.E1099K mutant (9B) (AID 1645876). Note: potency is the fitted concentration of half-maximal effect; nearly all actives have a fitted effect of over 70% in size.
Experiment [19] in a line: Primary qHTS for inhibitors of nuclear receptor binding SET domain protein 2 (NSD2) in an RCH-ACV wild type WT cells (2C) (AID 1645877). Note: potency is the fitted concentration of half-maximal effect; nearly all actives have a fitted effect of over 70% in size.
Experiment [20] concerns the target Catechol O-methyltransferase (Homo sapiens) (UniProt P21964). Briefly: Confirmatory Screen for Target Class Profiling of Small Molecule Inhibitors of Methyltransferases (AID 1745852; calls by dose curve; note: potency is the fitted concentration of half-maximal effect). The note with it: MTase-Glo luminescence, SAH detection, recombinant enzyme; measured here: COMT max response; stronger effect = lower value.
Experiment [21] has as its target Guanidinoacetate N-methyltransferase (Homo sapiens) (UniProt Q14353). The description is as above. The note with it: MTase-Glo luminescence, SAH detection, recombinant enzyme; activity change, negative = inhibition: at 57.3 µM (top of the series) unless noted.
Experiment [22] addresses Nicotinamide N-methyltransferase (Homo sapiens) (UniProt P40261). The experiment is described as above. The note with it: MTase-Glo luminescence, SAH detection, recombinant enzyme; measured here: NNMT max response; stronger effect = lower value.
In experiment [23] the target is Phenylethanolamine N-methyltransferase (Homo sapiens) (UniProt P11086). The experiment is described as above. The note with it: MTase-Glo luminescence, SAH detection, recombinant enzyme; measured here: PNMT max response; stronger effect = lower value.
[24] abbreviates: measured here: PEO1 parental Z-AUC.

Inconclusive results are not listed. The list shows a part of the results. Activity calls are given as the source filed them. Unless noted, calls come from the whole dose curve; as a rule, active = well fitted curve in the direction sought with a large enough effect; inconclusive = small, poorly fitted or top-dose-only effect, or another doubt; inactive = no such curve, though single readings can be large; an effect the other way counts as inactive or inconclusive.

Sequence of Cytochrome P450 2D6 (Homo sapiens) (P10635 whole entry, looked up): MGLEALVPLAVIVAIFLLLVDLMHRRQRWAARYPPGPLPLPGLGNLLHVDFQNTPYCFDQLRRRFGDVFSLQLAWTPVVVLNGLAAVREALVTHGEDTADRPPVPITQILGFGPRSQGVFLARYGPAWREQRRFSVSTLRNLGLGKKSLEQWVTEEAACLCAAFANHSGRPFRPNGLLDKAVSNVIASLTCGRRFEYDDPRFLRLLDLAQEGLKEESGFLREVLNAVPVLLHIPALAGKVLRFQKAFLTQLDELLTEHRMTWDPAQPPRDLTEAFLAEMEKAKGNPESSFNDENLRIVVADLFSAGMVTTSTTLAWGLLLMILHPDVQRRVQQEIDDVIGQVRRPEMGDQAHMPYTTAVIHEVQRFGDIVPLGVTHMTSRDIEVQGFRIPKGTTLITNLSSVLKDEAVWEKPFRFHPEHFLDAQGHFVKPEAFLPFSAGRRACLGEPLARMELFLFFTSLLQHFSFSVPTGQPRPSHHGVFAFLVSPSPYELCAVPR
Sequence of Phospholipid hydroperoxide glutathione peroxidase GPX4 (Homo sapiens) (P36969 whole entry, looked up): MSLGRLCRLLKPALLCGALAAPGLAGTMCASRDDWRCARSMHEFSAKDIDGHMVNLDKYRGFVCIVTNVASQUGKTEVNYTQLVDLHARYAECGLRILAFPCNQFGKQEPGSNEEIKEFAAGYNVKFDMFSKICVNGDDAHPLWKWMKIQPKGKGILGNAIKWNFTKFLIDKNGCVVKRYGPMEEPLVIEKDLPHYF
Sequence of Rap guanine nucleotide exchange factor 4 (Homo sapiens) (Q8WZA2 whole entry, looked up): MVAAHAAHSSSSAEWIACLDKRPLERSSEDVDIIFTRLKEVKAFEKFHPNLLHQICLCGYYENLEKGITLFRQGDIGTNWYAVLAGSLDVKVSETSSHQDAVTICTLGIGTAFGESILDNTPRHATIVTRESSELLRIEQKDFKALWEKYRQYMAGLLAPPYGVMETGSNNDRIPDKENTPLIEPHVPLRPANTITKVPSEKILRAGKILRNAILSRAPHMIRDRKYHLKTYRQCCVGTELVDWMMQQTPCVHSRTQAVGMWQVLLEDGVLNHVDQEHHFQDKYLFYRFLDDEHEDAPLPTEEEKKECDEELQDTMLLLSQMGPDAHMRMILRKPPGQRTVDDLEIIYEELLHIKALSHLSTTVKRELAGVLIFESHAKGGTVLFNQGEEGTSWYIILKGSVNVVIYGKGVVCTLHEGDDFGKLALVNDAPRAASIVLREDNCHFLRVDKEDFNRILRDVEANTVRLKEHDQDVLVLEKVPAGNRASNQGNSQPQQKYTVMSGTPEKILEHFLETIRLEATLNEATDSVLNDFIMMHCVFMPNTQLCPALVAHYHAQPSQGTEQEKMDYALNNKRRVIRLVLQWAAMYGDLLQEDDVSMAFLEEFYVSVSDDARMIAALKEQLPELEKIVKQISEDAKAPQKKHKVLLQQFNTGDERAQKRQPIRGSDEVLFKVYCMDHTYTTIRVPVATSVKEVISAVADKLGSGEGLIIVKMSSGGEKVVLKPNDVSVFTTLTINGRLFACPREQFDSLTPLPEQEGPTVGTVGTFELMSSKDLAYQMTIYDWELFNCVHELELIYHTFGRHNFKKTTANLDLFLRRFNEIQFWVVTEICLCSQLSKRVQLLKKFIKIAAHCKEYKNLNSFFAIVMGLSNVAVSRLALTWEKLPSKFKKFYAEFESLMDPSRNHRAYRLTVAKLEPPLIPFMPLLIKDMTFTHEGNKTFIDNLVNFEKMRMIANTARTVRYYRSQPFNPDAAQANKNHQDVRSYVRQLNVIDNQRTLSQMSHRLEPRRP
Sequence of Cytochrome P450 2C9 (Homo sapiens) (P11712 whole entry, looked up): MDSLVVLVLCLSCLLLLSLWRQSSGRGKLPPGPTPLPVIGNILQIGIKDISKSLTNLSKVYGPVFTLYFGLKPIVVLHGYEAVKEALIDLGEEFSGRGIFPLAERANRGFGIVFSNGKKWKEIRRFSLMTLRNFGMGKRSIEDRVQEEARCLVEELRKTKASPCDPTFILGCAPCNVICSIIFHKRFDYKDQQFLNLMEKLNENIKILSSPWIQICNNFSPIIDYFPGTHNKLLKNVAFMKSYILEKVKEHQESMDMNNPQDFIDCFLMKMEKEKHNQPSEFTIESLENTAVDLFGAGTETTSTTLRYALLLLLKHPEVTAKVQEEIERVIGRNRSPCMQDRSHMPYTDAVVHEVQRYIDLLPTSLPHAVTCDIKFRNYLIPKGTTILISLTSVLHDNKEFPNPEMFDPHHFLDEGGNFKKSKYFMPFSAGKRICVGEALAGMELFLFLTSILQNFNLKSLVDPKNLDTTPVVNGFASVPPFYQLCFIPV
Sequence of Rap guanine nucleotide exchange factor 3 (Homo sapiens) (O95398 whole entry, looked up): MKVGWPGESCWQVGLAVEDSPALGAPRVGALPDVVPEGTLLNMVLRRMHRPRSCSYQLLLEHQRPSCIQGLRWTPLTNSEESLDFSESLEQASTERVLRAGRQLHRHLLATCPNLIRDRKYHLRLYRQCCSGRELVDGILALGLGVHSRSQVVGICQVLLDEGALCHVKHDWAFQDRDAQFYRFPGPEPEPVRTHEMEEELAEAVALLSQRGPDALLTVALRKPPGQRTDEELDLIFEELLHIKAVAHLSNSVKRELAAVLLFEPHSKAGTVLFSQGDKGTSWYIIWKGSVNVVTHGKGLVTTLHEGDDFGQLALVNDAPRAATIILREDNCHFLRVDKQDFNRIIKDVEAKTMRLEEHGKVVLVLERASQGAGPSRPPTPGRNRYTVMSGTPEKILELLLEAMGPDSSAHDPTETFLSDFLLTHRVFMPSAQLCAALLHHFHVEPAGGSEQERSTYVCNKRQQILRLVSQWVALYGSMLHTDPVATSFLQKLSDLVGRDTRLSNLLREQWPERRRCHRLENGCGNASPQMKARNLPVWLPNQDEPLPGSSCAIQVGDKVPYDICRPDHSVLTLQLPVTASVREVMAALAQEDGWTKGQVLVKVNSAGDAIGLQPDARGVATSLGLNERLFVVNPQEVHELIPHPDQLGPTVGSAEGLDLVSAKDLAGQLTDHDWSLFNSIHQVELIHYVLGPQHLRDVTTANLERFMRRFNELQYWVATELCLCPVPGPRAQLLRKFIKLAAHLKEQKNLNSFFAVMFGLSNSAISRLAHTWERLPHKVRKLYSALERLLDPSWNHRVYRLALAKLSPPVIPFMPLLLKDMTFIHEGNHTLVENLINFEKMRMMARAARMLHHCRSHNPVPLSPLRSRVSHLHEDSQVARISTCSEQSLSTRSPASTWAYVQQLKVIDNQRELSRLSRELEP
Sequence of Glutathione peroxidase 1 (Homo sapiens) (P07203 whole entry, looked up): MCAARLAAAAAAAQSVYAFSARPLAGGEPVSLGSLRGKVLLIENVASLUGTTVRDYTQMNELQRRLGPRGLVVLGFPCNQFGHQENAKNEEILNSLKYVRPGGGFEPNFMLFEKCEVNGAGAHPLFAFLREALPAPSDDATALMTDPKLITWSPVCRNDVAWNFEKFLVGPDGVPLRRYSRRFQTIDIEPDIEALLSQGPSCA
Sequence of Tumor susceptibility gene 101 protein (Homo sapiens) (Q99816 whole entry, looked up, the tested form may be a part): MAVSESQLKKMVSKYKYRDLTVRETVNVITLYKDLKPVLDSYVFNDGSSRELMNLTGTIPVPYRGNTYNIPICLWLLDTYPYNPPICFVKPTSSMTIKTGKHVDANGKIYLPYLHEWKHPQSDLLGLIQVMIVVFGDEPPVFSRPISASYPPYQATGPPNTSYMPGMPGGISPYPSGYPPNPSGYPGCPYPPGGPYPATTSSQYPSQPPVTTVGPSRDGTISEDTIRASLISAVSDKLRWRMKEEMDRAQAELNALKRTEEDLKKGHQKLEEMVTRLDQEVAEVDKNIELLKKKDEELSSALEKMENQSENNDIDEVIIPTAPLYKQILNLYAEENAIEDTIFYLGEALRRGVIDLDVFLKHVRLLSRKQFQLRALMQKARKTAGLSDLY
Sequence of DNA polymerase kappa (Homo sapiens) (Q9UBT6 whole entry, looked up): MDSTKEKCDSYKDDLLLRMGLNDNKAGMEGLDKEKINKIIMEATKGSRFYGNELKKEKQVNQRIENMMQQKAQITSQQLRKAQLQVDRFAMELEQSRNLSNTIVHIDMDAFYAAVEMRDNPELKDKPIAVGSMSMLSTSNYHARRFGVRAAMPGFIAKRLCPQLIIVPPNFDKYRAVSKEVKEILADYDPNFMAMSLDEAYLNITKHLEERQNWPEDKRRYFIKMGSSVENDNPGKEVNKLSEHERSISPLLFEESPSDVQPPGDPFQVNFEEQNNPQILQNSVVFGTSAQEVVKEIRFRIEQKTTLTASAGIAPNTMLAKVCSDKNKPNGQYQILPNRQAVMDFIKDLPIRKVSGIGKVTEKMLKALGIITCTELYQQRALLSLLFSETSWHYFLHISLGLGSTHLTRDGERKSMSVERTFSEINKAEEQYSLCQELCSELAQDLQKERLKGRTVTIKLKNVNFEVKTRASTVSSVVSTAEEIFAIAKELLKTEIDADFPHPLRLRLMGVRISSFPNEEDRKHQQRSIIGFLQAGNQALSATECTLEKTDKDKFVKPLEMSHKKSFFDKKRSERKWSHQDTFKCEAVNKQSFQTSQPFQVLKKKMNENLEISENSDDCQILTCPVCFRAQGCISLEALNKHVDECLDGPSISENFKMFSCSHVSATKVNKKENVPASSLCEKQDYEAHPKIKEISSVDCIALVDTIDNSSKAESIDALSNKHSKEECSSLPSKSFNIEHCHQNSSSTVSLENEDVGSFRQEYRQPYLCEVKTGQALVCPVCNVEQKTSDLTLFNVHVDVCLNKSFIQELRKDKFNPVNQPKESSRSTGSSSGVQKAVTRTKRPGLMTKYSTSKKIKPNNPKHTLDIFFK
Sequence of Nicotinamide N-methyltransferase (Homo sapiens) (P40261 whole entry, looked up): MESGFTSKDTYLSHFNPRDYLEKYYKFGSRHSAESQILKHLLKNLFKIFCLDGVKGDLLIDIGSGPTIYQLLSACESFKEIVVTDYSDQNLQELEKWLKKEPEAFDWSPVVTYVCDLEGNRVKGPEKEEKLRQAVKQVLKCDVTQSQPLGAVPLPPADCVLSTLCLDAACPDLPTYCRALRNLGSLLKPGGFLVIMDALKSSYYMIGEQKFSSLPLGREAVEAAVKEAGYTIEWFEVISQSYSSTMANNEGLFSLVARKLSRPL

For `COc1ccc(CNC(=O)C2CCCN(c3nnc(C)c4c(C)n(-c5ccc(C)cc5)nc34)C2)cc1` (stereo not given), the Potency in [1] is 2.68 µM (active).

For the compound `Cc1ccc(Cn2c(Cc3ccccc3)nc3ccccc32)cc1`, the Potency is 10.7 µM (active) in experiment [2] and 13.5 µM (active) in experiment [1]. Besides, the Potency result in experiment [3], in experiment [4], in experiment [5], in experiment [6] and in experiment [7] was “inactive” throughout.

With `C=CC1=C(C(=O)O)N2C(=O)[C@@H](NC(=O)/C(=N\OCC(=O)O)c3csc(N)n3)[C@H]2SC1`, the Potency in experiment [8] was 4.11 µM (active); in [9], 7.52 µM (active); in experiment [10], 4.74 µM (active); in experiment [11] it was 19 µM (active); in [12] it was 7.18 µM (active). For the same compound, the Potency entry in experiment [2], in [1] and in experiment [13] was “inactive” in each case.

Consider `Cc1ccc2c(c1)-c1c(c(C(=O)N3CCN(c4cc(C)ccc4C)CC3)nn1C)CS2`, for which the Potency in [14] was 18.3 µM (active); in [1], 2.39 µM (active); in experiment [5] it was 3.79 µM (active). In addition, the Potency entry in experiment [2], in [3], in experiment [4], in [15], in experiment [6] and in experiment [7] was “inactive” each time.

As for `CC[C@H]1OC(=O)[C@H](C)[C@@H](O[C@H]2C[C@@](C)(OC)[C@@H](O)[C@H](C)O2)[C@H](C)[C@@H](O[C@@H]2O[C@H](C)C[C@H](N(C)C)[C@H]2O)[C@](C)(OC)C[C@@H](C)C(=O)[C@H](C)[C@@H](O)[C@]1(C)O`, in [16], the max response was -5.34% (inactive). Moreover, the Potency result in experiment [2], in experiment [1], in [12] and in experiment [13] was “inactive” throughout.

Regarding `CC(C)[C@H]1CC[C@H](C)C[C@H]1O`, the Potency entry in experiment [2], in [1], in [12] and in experiment [13] was “inactive” each time.

For `C#C[C@]1(O)CC[C@@H]2[C@@H]3CCC4=CCCC[C@@H]4[C@H]3C(=C)C[C@@]21CC`, the Potency entry in experiment [2] and in experiment [12] was “inactive” throughout. Also, the Potency in experiment [1] is 3.38 µM (active).

As to `Cc1cc2c(F)c(Oc3ncnn4cc(OC[C@@H](C)OC(=O)[C@H](C)N)c(C)c34)ccc2[nH]1`, the Potency in [2] is 10.7 µM (active); in [1], 2.39 µM (active). For the same compound, the Potency result in experiment [12] was “inactive”. Moreover, the Z-AUC in experiment [17] is 1.46 (inactive); in experiment [17] (setting [24]), 0.526; in experiment [17] (measured here: PEO4 Z-AUC), 0.822.

Consider `Nc1nc(Nc2ccc3c(c2)CC[C@@H](N2CCCC2)CC3)nn1-c1cc2c(nn1)-c1ccccc1CCC2`, for which the Potency in experiment [2] is 5.35 µM (active); in experiment [18], 2.63 µM (active); in [19], 3.32 µM (active); in [21], 24.1 µM (active). Further, the results for the activity in [20], in [22] and in experiment [23] were -19.2%, -19.6% and -24%, respectively. Further, the Potency entry in [12] and in experiment [13] was “inactive” in each case. For the same compound, the values for the Z-AUC in experiment [17], in [17] (setting [24]) and in experiment [17] (measured here: PEO4 Z-AUC) were 0.211 (inactive), -0.494 and -0.517, respectively.
